About 2,000 (36%) of roughly 5,500 compounds were called active. Another 18% or so got no clear call; they are omitted. No stated cut-off is given here; in the data, active means normalized growth mostly below about 0.91 (no sharp cut-off); inconclusive means no clear call, values can overlap the other calls; inactive means mostly above about 0.92. The list shows a part of the results.
Assay: chemical genetic growth profiling, strain panel (AID 1159580);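 further: tested at 20 µM; growth read once vehicle control cultures reached saturation at 30 °C; 1 = growth at the plate median or of vehicle wells; lower values mean less growth of the strain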
Conditions: growth OD

Measured: normalized growth

CC1(C)S[C@@H]2[C@H](NC(=O)COc3ccccc3)C(=O)N2[C@H]1C(=O)O
inactive: S. cerevisiae deletion strains, locus YJR075W, strain HOC1, active compounds read low 1 | S. cerevisiae deletion strains, locus YKL009W, strain mrt4, active compounds read low 1.03 | S. cerevisiae deletion strains, locus YKL068W, active compounds read low 1.02 | S. cerevisiae deletion strains, locus YKL085W, strain MDH1 (second series), active compounds read low 1.01 | S. cerevisiae deletion strains, locus YKL085W, strain MDH1, active compounds read low 1.01 | S. cerevisiae deletion strains, locus YKL160W, strain elf1, active compounds read low 0.977 | S. cerevisiae deletion strains, locus YKL190W, strain CNB1, active compounds read low 0.992 | S. cerevisiae deletion strains, locus YKR001C, strain vps1, active compounds read low 1.03 | S. cerevisiae deletion strains, locus YKR026C, strain gcn3, active compounds read low 0.983 | S. cerevisiae deletion strains, locus YKR091W, strain srl3, active compounds read low 0.991 | S. cerevisiae deletion strains, locus YLL001W, strain dnm1, active compounds read low 0.935 | S. cerevisiae deletion strains, locus YLL026W, active compounds read low 0.983 | S. cerevisiae deletion strains, locus YLL041C, strain sdh2, active compounds read low 0.999 | S. cerevisiae deletion strains, locus YLR027C, strain aat2, active compounds read low 0.973 | S. cerevisiae deletion strains, locus YLR039C, strain RIC1, active compounds read low 1.04 | S. cerevisiae deletion strains, locus YLR058C, strain SHM2, active compounds read low 1 | S. cerevisiae deletion strains, locus YLR102C, strain apc9, active compounds read low 1.02 | S. cerevisiae deletion strains, locus YLR113W, strain HOG1, active compounds read low 0.994 | S. cerevisiae deletion strains, locus YLR221C, strain rsa3, active compounds read low 1.01 | S. cerevisiae deletion strains, locus YLR258W, strain gsy2, active compounds read low 0.999 | S. cerevisiae deletion strains, locus YLR262C, strain YPT6 (second series), active compounds read low 0.968 | S. cerevisiae deletion strains, locus YLR262C, strain YPT6, active compounds read low 1.04 | S. cerevisiae deletion strains, locus YLR268W, strain sec22, active compounds read low 1.03 | S. cerevisiae deletion strains, locus YLR320W, strain mms22, active compounds read low 0.99 | S. cerevisiae deletion strains, locus YLR330W, strain CHS5, active compounds read low 1 | S. cerevisiae deletion strains, locus YLR342W, strain FKS1 (second series), active compounds read low 0.976 | S. cerevisiae deletion strains, locus YLR342W, strain FKS1, active compounds read low 0.975 | S. cerevisiae deletion strains, locus YLR357W, strain rsc2, active compounds read low 0.992 | S. cerevisiae deletion strains, locus YLR370C, strain arc18, active compounds read low 1 | S. cerevisiae deletion strains, locus YLR371W, strain rom2, active compounds read low 1.02 | S. cerevisiae deletion strains, locus YLR384C, strain iki3, active compounds read low 0.98 | S. cerevisiae deletion strains, locus YLR418C, strain cdc73, active compounds read low 1.06 | S. cerevisiae deletion strains, locus YML016C, strain PPZ1, active compounds read low 1.01 | S. cerevisiae deletion strains, locus YML032C, strain rad52, active compounds read low 1.04 | S. cerevisiae deletion strains, locus YML120C, strain ndi1, active compounds read low 0.995 | S. cerevisiae deletion strains, locus YML124C, strain tub3, active compounds read low 1.03 | S. cerevisiae deletion strains, locus YMR058W, strain fet3, active compounds read low 0.988 | S. cerevisiae deletion strains, locus YMR078C, strain ctf18, active compounds read low 1.02 | S. cerevisiae deletion strains, locus YMR125W, strain sto1, active compounds read low 1.01 | S. cerevisiae deletion strains, locus YMR129W, active compounds read low 0.998 | S. cerevisiae deletion strains, locus YMR205C, strain PFK2, active compounds read low 0.994 | S. cerevisiae deletion strains, locus YMR223W, strain ubp8, active compounds read low 1.02 | S. cerevisiae deletion strains, locus YMR231W, strain pep5, active compounds read low 1.01 | S. cerevisiae deletion strains, locus YMR263W, strain SAP30, active compounds read low 1 | S. cerevisiae deletion strains, locus YMR307W, strain GAS1, active compounds read low 0.989 | S. cerevisiae deletion strains, locus YNL067W, strain RPL9B, active compounds read low 1.01 | S. cerevisiae deletion strains, locus YNL071W, strain lat1, active compounds read low 1 | S. cerevisiae deletion strains, locus YNL128W, strain TEP1, active compounds read low 1.01 | S. cerevisiae deletion strains, locus YNL153C, strain GIM3, active compounds read low 1 | S. cerevisiae deletion strains, locus YNL183C, strain NPR1, active compounds read low 0.937 | S. cerevisiae deletion strains, locus YNL209W, strain ssb2, active compounds read low 1 | S. cerevisiae deletion strains, locus YNL233W, strain BNI4, active compounds read low 1.01 | S. cerevisiae deletion strains, locus YNL248C, strain rpa49, active compounds read low 1.03 | S. cerevisiae deletion strains, locus YNL250W, strain rad50, active compounds read low 1.03 | S. cerevisiae deletion strains, locus YNL271C, strain bni1, active compounds read low 1.02 | S. cerevisiae deletion strains, locus YNL298W, strain CLA4, active compounds read low 1.04 | S. cerevisiae deletion strains, locus YNL307C, strain MCK1, active compounds read low 1.03 | S. cerevisiae deletion strains, locus YNL322C, strain KRE1 (second series), active compounds read low 0.997 | S. cerevisiae deletion strains, locus YNL322C, strain KRE1, active compounds read low 1 | S. cerevisiae deletion strains, locus YNR049C, strain mso1, active compounds read low 0.994 | S. cerevisiae deletion strains, locus YNR052C, strain pop2, active compounds read low 1.01 | S. cerevisiae deletion strains, locus YOL006C, strain TOP1, active compounds read low 1.05 | S. cerevisiae deletion strains, locus YOL012C, strain htz1 1.38 | S. cerevisiae deletion strains, locus YOL147C, strain pex11, active compounds read low 1.02 | S. cerevisiae deletion strains, locus YOR001W, strain rrp6, active compounds read low 0.983 | S. cerevisiae deletion strains, locus YOR061W, strain CKA2, active compounds read low 1.02 | S. cerevisiae deletion strains, locus YOR069W, strain VPS5, active compounds read low 1 | S. cerevisiae deletion strains, locus YOR070C, strain gyp1, active compounds read low 1 | S. cerevisiae deletion strains, locus YOR080W, strain dia2, active compounds read low 0.986 | S. cerevisiae deletion strains, locus YOR083W, strain WHI5, active compounds read low 0.954 | S. cerevisiae deletion strains, locus YOR106W, strain vam3, active compounds read low 0.963 | S. cerevisiae deletion strains, locus YOR136W, strain idh2, active compounds read low 1.03 | S. cerevisiae deletion strains, locus YOR144C, strain elg1, active compounds read low 1.02 | S. cerevisiae deletion strains, locus YOR184W, strain ser1, active compounds read low 1.04 | S. cerevisiae deletion strains, locus YOR231W, strain MKK1, active compounds read low 1.02 | S. cerevisiae deletion strains, locus YOR265W, strain rbl2, active compounds read low 1 | S. cerevisiae deletion strains, locus YOR270C, strain vph1, active compounds read low 1.01 | S. cerevisiae deletion strains, locus YOR290C, strain snf2, active compounds read low 1.01 | S. cerevisiae deletion strains, locus YOR316C, strain cot1, active compounds read low 1.02 | S. cerevisiae deletion strains, locus YPL051W, strain arl3, active compounds read low 0.982 | S. cerevisiae deletion strains, locus YPL055C, strain LGE1, active compounds read low 1.01 | S. cerevisiae deletion strains, locus YPL078C, strain atp4, active compounds read low 0.955 | S. cerevisiae deletion strains, locus YPL106C, strain sse1, active compounds read low 0.998 | S. cerevisiae deletion strains, locus YPL240C, strain hsp82, active compounds read low 1 | S. cerevisiae deletion strains, locus YPL241C, strain CIN2, active compounds read low 1 | S. cerevisiae deletion strains, locus YPL256C, strain CLN2, active compounds read low 0.968 | S. cerevisiae deletion strains, locus YPR119W, strain clb2, active compounds read low 1.02 | S. cerevisiae deletion strains, locus YPR141C, strain kar3, active compounds read low 1.03 | S. cerevisiae deletion strains, locus YPR163C, strain tif3, active compounds read low 1.04 | S. cerevisiae deletion strains, locus YPR167C, strain met16, active compounds read low 1.02 | S. cerevisiae deletion strains, strain wtn01, active compounds read low 1.02 | S. cerevisiae strains, strain wild type, active compounds read low 1.01

From PubChem BioAssay AID1159580 (chemical genetic matrix, 2015)
